Screening results (PubChem)
IMPase Li cell: membrane-permeable IMPase blocker, potentiated with lithium; CHO-M1 cells, IP1 TR-FRET (IP-One), carbachol + lithium; Potency, µM (highest dose often 59.4 µM), for the others: top-dose activity, negative = IMPase inhibition, usual class: inhibitors; hit rate 0.35% among 210,000;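 also: IP1 builds up when IMPase is blocked and the TR-FRET signal falls; potency is read from the fitted curve at half-maximal effect; plate controls were basal vehicle for no effect and high inhibitor control for full effect; nearly all actives have a fitted effect of over 50% in size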
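CHO cells stably expressing M1 receptor (2000/well) were cultured 16–30 h, then exposed to compounds with a small lithium addition for 30 min at 37C. IP1 was measured by TR-FRET competition; AC50 from Hill fits.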
ALDH1A1 block: ALDH1A1 (human) enzyme inhibition; Purified ALDH1A1, NADH fluorescence, propionaldehyde substrate; hit rate 7.3% among 220,000; P00352; Potency, µM (titrated, usually from 75.3 µM), for inactives: at the highest dose activity, negative = inhibition, usual class: inhibitors; AID 1030; active = well fitted inhibition curve with a large enough effect, not every such curve was filed as active; inconclusive = small, poorly fitted or top-dose-only effect, or another doubt; inactive = no such curve, though single readings can be large or run the other way;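 also: potency is read from the fitted curve at half-maximal effect; plate controls were no enzyme wells and a reference inhibitor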
Target sequence (P00352 whole entry, looked up): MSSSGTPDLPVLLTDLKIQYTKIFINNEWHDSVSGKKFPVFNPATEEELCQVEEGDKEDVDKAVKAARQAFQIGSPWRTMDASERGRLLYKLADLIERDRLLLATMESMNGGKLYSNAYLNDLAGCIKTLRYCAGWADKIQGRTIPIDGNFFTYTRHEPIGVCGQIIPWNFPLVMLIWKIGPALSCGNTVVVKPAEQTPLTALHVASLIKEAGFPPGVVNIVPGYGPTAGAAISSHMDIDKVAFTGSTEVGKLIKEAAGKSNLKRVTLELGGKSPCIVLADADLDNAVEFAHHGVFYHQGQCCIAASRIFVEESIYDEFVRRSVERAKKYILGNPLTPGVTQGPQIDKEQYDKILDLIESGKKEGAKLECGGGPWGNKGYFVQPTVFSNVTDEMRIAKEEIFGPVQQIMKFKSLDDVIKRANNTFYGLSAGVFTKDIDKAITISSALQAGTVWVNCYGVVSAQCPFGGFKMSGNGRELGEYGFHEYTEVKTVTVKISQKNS
HPGD block: inhibitors of human 15-hydroxyprostaglandin dehydrogenase (HPGD) | purified HPGD, NADH fluorescence kinetic, PGE2 substrate | Potency, µM, without a hit: at the highest dose activity change, negative = inhibition, usual class: inhibitors | P15428 | hit rate 4.3% among 150,000; active = well fitted inhibition curve with a large enough effect, not every such curve was filed as active; inconclusive = small, poorly fitted or top-dose-only effect, or another doubt; inactive = no such curve, though single readings can be large or run the other way; also: potency is read from the fitted curve at half-maximal effect
Target sequence (P15428 whole entry, looked up): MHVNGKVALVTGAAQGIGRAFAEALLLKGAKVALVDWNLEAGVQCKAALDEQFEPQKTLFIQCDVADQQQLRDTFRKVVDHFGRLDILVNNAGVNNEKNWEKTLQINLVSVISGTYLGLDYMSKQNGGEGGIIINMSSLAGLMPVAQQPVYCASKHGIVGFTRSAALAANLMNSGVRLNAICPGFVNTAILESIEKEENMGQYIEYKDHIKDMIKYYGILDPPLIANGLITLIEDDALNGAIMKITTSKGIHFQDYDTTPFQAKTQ
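20 nM HPGD preincubated 15 min at room temperature with compound in 50 mM Tris-HCl pH 8, 0.01% Tween 20. Started with 1 mM NAD+ and 30 uM prostaglandin E2; NADH fluorescence (360/450 nm) read 5 times over 30-s intervals, last minus first.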
IMPase inh: IMPase inhibition in cells; inhibition (IP1 accumulation), % at 46.1 µM; CHO-M1 cells, IP1 accumulation, HTRF TR-FRET ratio; P97697; 120,000 tested, under 10 active; active = well fitted curve in the direction sought with a large enough effect in the signal ratio, not every such curve was filed as active; inconclusive = small, poorly fitted or top-dose-only effect, or a change in a side signal; inactive = no such curve, though single readings can be large or run the other way; the % refers to the signal ratio;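 also: cells stimulated with carbachol in lithium chloride buffer; plate controls were DMSO basal wells for no effect and reference inhibitor wells for full effect; higher means more IMPase inhibition seen as more IP1 and lower FRET ratio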
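Measured: the HTRF emission ratio (665/620 nm) plus the 620 nm donor channel, each fitted to the Hill equation to give AC50. Cells were CHO-M1 given compounds up to 46 uM and a 30 min carbachol stimulation at 37C.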
PNC assembly inh: blocks assembly of the perinucleolar compartment; PC3M PTB-GFP, PNC prevalence imaging, 16 h; hits give low values; activity change (PNC), negative = inhibition, % at 10 µM; hit rate 3.1% among 140,000;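 active = readout at or below -70, meaning at least 70% loss of cells showing the perinucleolar compartment, a nuclear body marking cancer cells; inconclusive = readout between -30 and a set limit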;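 also: plate controls were DMSO wells for no effect and camptothecin positive control wells for full effect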
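Read-out is percentage of cells bearing a perinucleolar compartment, from automated 20x imaging of fixed, Hoechst-stained PC3M PTB-GFP cells. Cells were seeded 4 h, then exposed 16 h to compound (23 nl of library stock) in duplicate plates.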
ALOX12 inhib: inhibitors of human 12-lipoxygenase (ALOX12) | P18054 | purified 12-hLO, xylenol orange hydroperoxide absorbance | Potency, µM (top dose mostly 57.1 µM), for the others: at the highest dose activity change, negative = inhibition, usual class: inhibitors | hit rate 0.12% among 150,000 | AID 1452; also: potency is read from the fitted curve at half-maximal effect; nearly all actives have a fitted effect of over 55% in size
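Hydroperoxide formation by human 12-lipoxygenase from 40 uM arachidonic acid was followed colorimetrically via ferric-xylenol orange complex, using the 573/405 nm absorbance ratio. Enzyme concentration was 150 nM, with 30 min reaction at room temperature.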
* marks the source's active call; other numbers are inactive results; ? = inconclusive; . = not tested or not shown; [ ] = remark or other dose. Sampled rows, rich in hits. Any-hit rate of the full collection: about 11%. Unless noted, calls follow the shape of the dose curve; as a rule, active = well fitted curve in the direction sought with a large enough effect; inconclusive = small, poorly fitted or top-dose-only effect, or another doubt; inactive = no such curve, though single readings can be large; an effect the other way counts as inactive or inconclusive. Unless noted, % is scaled to controls: 0 for no effect and ±100 for the full control effect.

SMILES	IMPase Li cell	ALDH1A1 block	HPGD block	IMPase inh	PNC assembly inh	ALOX12 inhib
CCOC(=O)c1c(NC(=O)COC(=O)c2ccncc2)sc(C)c1C	6%	?	.	.	.	.
CCOC(=O)C1=C(N)OC2=C(C(=O)CC(C)(C)C2)C1c1ccoc1 (stereo not drawn)	9%	25µM*	-4%	5	13	-9%
COc1cc(N[C@@H](C)CCCN)c2ncccc2c1	13%	?	-3%	7[20.6 µM]	.	-2%[25.6 µM]
CCOC(=O)c1sc(NC(=O)/C=C/c2cnn(C)c2C)c(C(=O)OC(C)C)c1C	0%	?	?	-5	?	-2%
COc1ccc(-n2c(=S)[nH]c3cc(C(=O)NCc4ccco4)ccc3c2=O)c(OC)c1	16%[38.3 µM]	0.32µM*	-30%	4	?	-16%
COc1cc(/C=N/Nc2snc(SC)c2C#N)cc(OC)c1OC	19%[38.3 µM]	?	?	6	-105*	-5%
O=C(C[N+]1(CC#Cc2ccccc2)CCOCC1)c1ccc(Cl)cc1	8%	22µM*	.	.	.	.
CCc1ccccc1Nc1nc2ccccc2n2cnnc12	.	.	.	-1	.	.
CC(OC(=O)c1ccc([N+](=O)[O-])s1)C(=O)Nc1ncc(Cl)cc1Cl (stereo not drawn)	-2%	6.3µM*	-6%	9	66	-1%
CCCCN(C)S(=O)(=O)c1ccc(C(=O)N=c2sc3cc(NC(C)=O)ccc3n2C)cc1	-27%	13%	-26%	.	-94*	0%
CN(C)c1ccc(/C=C(\C#N)c2nc(-c3ccc(Cl)c(Cl)c3)cs2)cc1	.	.	.	-8	.	.
O=C(OC(C(=O)NCc1ccc2c(c1)OCO2)c1ccc(Cl)cc1)c1ccco1 (stereo not drawn)	-2%[38.3 µM]	14µM*	28µM*	2	-4	-17%
COC(OC)[C@@H](C)[C@H](OC)[C@@H](C)[C@H](OC)c1ccccc1	.	-1%[13.5 µM]	.	.	.	.
CC(NC(=O)COc1ccc(Br)cc1)C(=O)O (stereo not drawn)	6%[38.3 µM]	10µM*	-15%	-11	29	2%
Cc1cc(NC(=O)CN2CCCC(C)C2)no1 (stereo not drawn)	3%	6%	.	.	.	.
O=C1c2cccc3cccc(c23)C(=O)N1OS(=O)(=O)c1ccc(Cl)cc1	-11%	?	?	.	40	2%
Nc1nnc(-c2ccc(Cl)c([N+](=O)[O-])c2)s1	-3%	28µM*	.	.	.	.
CCOc1ccc2nc(NC(=O)c3cccnc3)sc2c1	-5%	9%	-15%	.	-108*	4%
CCOC(=O)C1CCCN(C(=O)c2ccc3c(c2)OCO3)C1 (stereo not drawn)	5%	?	10µM*	14	253	1%
CNc1cc(N2CCCCCC2)ccc1[N+](=O)[O-]	28%[38.3 µM]	10µM*	?	13	35	-4%
NCCO	5%	?	-7%	.	.	-3%
CC1(C)Cc2c(c(=S)nc(-c3ccccc3)n2CCCN2CCOCC2)CO1	-2%	-5%	-18%	-2	-22	0%
CCCCC[C@H](O)/C=C/[C@H]1OC(O)C[C@H](O)[C@@H]1C/C=C\CCCC(=O)O (stereo partly drawn)	14%	-1%	-6%	.	.	-1%
C/C=C/OC(=O)NC(c1cccc(C)c1)[C@@]1(C(=O)OCC)CCCC1=O (stereo partly drawn)	.	18%[13.5 µM]	.	.	.	.
Cn1c(=O)c2c(nc(CN3CCN(CCO)CC3)n2Cc2cccc3ccccc23)n(C)c1=O	40%[38.3 µM]	4.5µM*	-2%	1	8	8%
SMILES	IMPase Li cell	ALDH1A1 block	HPGD block	IMPase inh	PNC assembly inh	ALOX12 inhib
O=C(c1nn(Cc2ccccc2)c(=O)c2ccccc12)N1CCc2ccccc2C1	15%[38.3 µM]	0.89µM*	-6%	13	26	-9%
COc1ccc(N2C(=O)CC(Sc3nccc(C)n3)C2=O)cc1 (stereo not drawn)	-8%[38.3 µM]	22µM*	-2%	3	28	3%
O=C1OC(c2ccccc2)=C/C1=C/N1CCOCC1	15%	7.9µM*	-19%	9	-20	-1%
Cc1cc2[nH]c(=S)[nH]c2cc1C	4%	28µM*	14µM*	.	?	-4%
Cc1nnc(NC(=O)c2ccc(C)c(S(=O)(=O)N3CCOCC3)c2)s1	-5%[38.3 µM]	9%	-7%	12	?	-6%
CC(C)Cn1c(N)c(C(=O)COC(=O)c2cnc(Cl)c(Cl)c2)c(=O)n(C)c1=O	26%	0.45µM*	.	.	.	.
CCOCCCNC(=O)C1CCC(CNS(=O)(=O)c2ccc(Cl)cc2)CC1 (stereo not drawn)	-17%[38.3 µM]	?	-27%	9	-25	3%
CS(=O)(=O)N(CC(=O)N1CCN(c2ccccc2F)CC1)C1CCCCC1	20%[38.3 µM]	7.9µM*	-20%	5	-88*	12%
COC(=O)c1ccc(NS(=O)(=O)c2cc(C)ccc2OC)cc1	-2%[38.3 µM]	1%	?	-7	4	-6%
C=C(C(C)=O)C(O)c1ccc2ccccc2c1 (stereo not drawn)	4%	-7%	-1%	.	.	0%
COC(=O)c1ccc(COC(=O)c2ccccc2OC)cc1	13%	4%	-22%	-4	-18	5%
Cc1ccc(C(C)n2cc(C(=O)NCc3cccnc3)nn2)cc1 (stereo not drawn)	-6%[38.3 µM]	11µM*	-5%	1	19	-2%
COc1ccc(-n2c(Cc3cccn3C)nnc2SCC(=O)Nc2cccc(F)c2)cc1	3%	13µM*	-16%	0	?	-7%
COc1ncc2ncc(=O)n(CCc3ccccc3)c2n1	-8%	?	.	.	.	.
CCCCNc1nc(SC)nc2nc[nH]c12	10%	6%[13.5 µM]	-3%	.	.	-2%[11.4 µM]
CCn1c(=O)c2c(n3cnnc13)-c1ccccc1CC21CCCCC1	8%[38.3 µM]	-8%	-3%	-2	?	-3%
O=C(O)c1ccc(CNc2ccccc2C(=O)O)cc1	10µM*	?	?	-5	-131*	5%
O=C(CSCc1c(Cl)cccc1Cl)NCC1CCCO1 (stereo not drawn)	-9%[38.3 µM]	?	5µM*	1	54	-5%
C=CCN(CC=C)C(=S)Nc1ccc2nsnc2c1	-13%	11µM*	.	.	.	.
COC(=O)c1cc(C)sc1NC(=S)N1CCN(CCc2ccccc2)CC1	8%	14µM*	.	.	.	.
CCOc1ccccc1NC(=O)c1cn(C2CCCC2)c(=O)c2c1c1ccccc1n2C	.	.	.	-7	.	.
Cc1ccc(/C=c2\s/c(=C(/C#N)C(=O)N3CCCC3)n(Cc3ccco3)c2=O)s1	39%[38.3 µM]	3.5µM*	?	7	-90*	-28%
O=C(O)[C@H]1[C@H]2C[C@H]3c4[nH]c5ccccc5c4CCN3C[C@@H]2CC[C@@H]1O	11%	1%	-26%	0	.	0%
